Source: PubChem BioAssay (Tox21)
Where “and” joins values, the source holds several entries; their conditions need not be identical. Identical values can stand only once. Results filed as inconclusive are left out. Values without a mark were called inactive. Calls of active or inactive are those of the source. Calls follow the shape of the dose curve; as a rule, active = well fitted curve in the direction sought with a large enough effect in the repeat runs; inconclusive = weak or mixed curves; inactive = no such curve, though single readings can be large; an effect the other way counts as inactive or inconclusive.

test system: not listed separately; experiment: qHTS assay to identify small molecule antagonists of the constitutive androstane receptor (CAR) signaling pathway - cell viability counter screen (AID 1224837); conditions: HepG2-CYP2B6-hCAR viability, CellTiter-Fluor, 23 h, co-treated with 50 nM CITCO; series mostly up to 92.4 µM; activity change, negative = cytotoxicity: at the top concentration; also: nearly all actives have a fitted effect of over 45% in size
How it was run: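 To flag cytotoxic false antagonists, HepG2 hCAR/CYP2B6-2.2kb cells were treated 23 hr with 15-concentration compound series and 50 nM CITCO at 37 C/5% CO2; CellTiter-Fluor fluorescence was the measured end point.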
% is scaled to controls: 0 for no effect and ±100 for the full control effect; potency is read from the fitted curve at half-maximal effect.

Row | Structure (SMILES) | activity change, negative = cytotoxicity | Potency
1 | FC(Cl)(Cl)Cl | 5.02% | –
2 | CC(=O)Nc1ccc2c(c1)Cc1ccccc1-2 | 1.89% | –
3 | Cc1c(Cl)c(=O)oc2cc(OP(=O)(OCCCl)OCCCl)ccc12 | 15.8% [at 42.5 µM] | –
4 | CC(C)[C@H](C(=O)OC(C#N)c1cccc(Oc2ccccc2)c1)c1ccc(OC(F)F)cc1 (some centres not stated) | 6.63% | –
5 | CCOC(=O)OC1=C(c2cc(C)ccc2C)C(=O)NC12CCC(OC)CC2 (configuration not stated) | -7.14% | –
6 | COc1ccc(OC)c(CC(C)N)c1 (configuration not stated) | -0.474% | –
7 | Clc1ccc(-c2ccc(Cl)c(Cl)c2Cl)c(Cl)c1Cl | -4.2% | –
8 | CCN | 0.578% | –
9 | CCCCCCCCCCCCCN1CC(C)OC(C)C1 (configuration not stated) | 0.017% | –
10 | N#CCCSCCC#N | 6.45% | –
11 | c1ccc2cc3c(cc2c1)-c1cccc2cccc-3c12 | 7.86% | –
12 | CCCN(CC)CC1COC2(CCC(C(C)(C)C)CC2)O1 (configuration not stated) | 1.42% | –
13 | CC(C)(C)OO | 2.08% | –
14 | ClC1=C(Cl)C2(Cl)C3C(Cl)C=CC3C1(Cl)C2(Cl)Cl (configuration not stated) | – | inactive
15 | OC(c1ccc(Cl)cc1)(c1ccc(Cl)cc1)C(Cl)(Cl)Cl | -2.32% | –
16 | N#CC(Cl)Cl | 3.63% | –
17 | Cc1ccc(OP(=O)(Oc2ccccc2)Oc2ccccc2)cc1 | -1.84% | –
18 | FC(F)(F)c1cccc(C2=CCN(CCc3ccc4ccccc4c3)CC2)c1 | 10.8% [at 42.5 µM] | –
19 | BrC(Br)Br | -1.22% | –
20 | Cc1cc(C(F)(C(F)(F)F)C(F)(F)F)ccc1NC(=O)c1cccc(I)c1C(=O)NC(C)(C)CS(C)(=O)=O | 2.55% [at 42.5 µM] | –
21 | CCCN(CCC)CCc1c[nH]c2ccccc12 | -17.6% | –
22 | CC(C)OS(C)(=O)=O | 8.71% | –
23 | N#CNC#N | 2.69% | –
24 | CCOCn1c(-c2ccc(Cl)cc2)c(C#N)c(Br)c1C(F)(F)F | – | 4.33 µM (active)

biological target: Nuclear receptor subfamily 1 group I member 3 (Homo sapiens) (UniProt Q14994); experiment: qHTS assay to identify small molecule antagonists of the constitutive androstane receptor (CAR) signaling pathway (AID 1224838); conditions: HepG2-CYP2B6-hCAR luciferase, CITCO-stimulated, 24 h; series mostly up to 92.4 µM; activity, negative = inhibition: at the top concentration;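 also: HepG2 cells stably expressing hCAR with CYP2B6 luciferase reporter stimulated by CITCO; nearly all actives have a fitted effect of over 40% in size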
How it was run: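 Human hepatoma HepG2 cells expressing hCAR and a CYP2B6 promoter (2.2 kb) luciferase construct; compound titration (15 points) with 50 nM CITCO final, 24 h at 37 C/5% CO2; luminescence via ONE-Glo after 30 min at room temperature.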

Sequence of Nuclear receptor subfamily 1 group I member 3 (Homo sapiens) (Q14994 whole entry, looked up): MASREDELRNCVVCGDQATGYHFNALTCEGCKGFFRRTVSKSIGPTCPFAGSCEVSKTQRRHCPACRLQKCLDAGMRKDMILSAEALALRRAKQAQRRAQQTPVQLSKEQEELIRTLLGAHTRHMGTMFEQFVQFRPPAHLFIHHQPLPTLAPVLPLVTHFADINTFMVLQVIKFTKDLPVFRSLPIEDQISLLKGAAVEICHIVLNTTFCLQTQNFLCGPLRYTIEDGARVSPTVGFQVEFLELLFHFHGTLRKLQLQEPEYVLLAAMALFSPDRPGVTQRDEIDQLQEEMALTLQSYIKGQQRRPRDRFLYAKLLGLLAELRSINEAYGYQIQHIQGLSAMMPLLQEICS

Row | Structure (SMILES) | activity, negative = inhibition | Potency
25 | CCOC(=O)C1(c2ccccc2)CCN(CCC(C#N)(c2ccccc2)c2ccccc2)CC1 | 24.6% [at 42.5 µM] | –
26 | CC(C)CC(C)(c1ccc(O)cc1)c1ccc(O)cc1 | – | 2.44 µM (active)
27 | CC(C)[C@H](C(=O)OC(C#N)c1cccc(Oc2ccccc2)c1)c1ccc(OC(F)F)cc1 (some centres not stated) | -7.04% | –
28 | CCOC(=O)OC1=C(c2cc(C)ccc2C)C(=O)NC12CCC(OC)CC2 (configuration not stated) | -2.06% | –
29 | C[C@H]1CC[C@@H]2[C@@H](C)[C@H]3[C@H](C[C@H]4[C@@H]5CC=C6CC(O[C@@H]7O[C@H](CO)[C@H](O)[C@H](O[C@@H]8O[C@H](CO)[C@@H](O)[C@H](O)[C@H]8O)[C@H]7O[C@H]7O[C@@H](C)[C@H](O)[C@@H](O)[C@H]7O)CC[C@]6(C)[C@H]5CC[C@]34C)N2C1 (some centres not stated) | – | 22.4 µM (active)
30 | Clc1ccc(CCC(Cn2ccnc2)Sc2c(Cl)cccc2Cl)cc1 (configuration not stated) | 54.4% [at 42.5 µM] | –
31 | Clc1ccc(-c2ccc(Cl)c(Cl)c2Cl)c(Cl)c1Cl | 13.7% | –
32 | N#CCCSCCC#N | -3.74% | –
33 | O=C(O)COc1nc(Cl)c(Cl)cc1Cl | 25.6% | –
34 | O=C1NCN(c2ccccc2)C12CCN(CC1COc3ccccc3O1)CC2 (configuration not stated) | 29.3% [at 42.5 µM] | –
35 | c1ccc2cc3c(cc2c1)-c1cccc2cccc-3c12 | -0.237% | –
36 | ClC1=C(Cl)C2(Cl)C3C(Cl)C=CC3C1(Cl)C2(Cl)Cl (configuration not stated) | – | inactive
37 | OC(c1ccc(Cl)cc1)(c1ccc(Cl)cc1)C(Cl)(Cl)Cl | 83% | –
38 | Cc1ccc(OP(=O)(Oc2ccccc2)Oc2ccccc2)cc1 | 36.8% | –
39 | FC(F)(F)c1cccc(C2=CCN(CCc3ccc4ccccc4c3)CC2)c1 | -10.4% [at 42.5 µM] | –
40 | O=[N+]([O-])c1c2ccccc2cc2ccccc12 | 188% | –
41 | CCCN(CCC)CCc1c[nH]c2ccccc12 | 41.7% | –
42 | CC(C)OS(C)(=O)=O | 9.7% | –
43 | N#CNC#N | 0.474% | –
44 | C[C@@H]1O[C@@H](O[C@H]2C[C@@H](O)[C@]3(CO)[C@H]4[C@H](O)C[C@]5(C)[C@@H](C6=CC(=O)OC6)CC[C@]5(O)[C@@H]4CC[C@]3(O)C2)[C@H](O)[C@H](O)[C@H]1O | – | 146 nM (active) and 168 nM (active)
45 | CCOCn1c(-c2ccc(Cl)cc2)c(C#N)c(Br)c1C(F)(F)F | – | 4.86 µM (active)

biological target: Nuclear receptor subfamily 1 group I member 3 (Homo sapiens) (UniProt Q14994); experiment: qHTS assay to identify small molecule agonists of the constitutive androstane receptor (CAR) signaling pathway (AID 1224839); conditions: HepG2 hCAR CYP2B6-luciferase, agonist mode, 24 h; series mostly up to 92.4 µM; activation: at the top concentration; also: nearly all actives have a fitted effect of over 15% in size;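 as to activation: HepG2 cells stably carrying human CAR and a CYP2B6 luciferase reporter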
How it was run: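 Stable hCAR/CYP2B6-2.2kb HepG2 line in DMEM with 10% FBS; compounds (15 concentrations) and 0.75 uM PK11195 final, 24 h at 37 C/5% CO2, then ONE-Glo luminescence after 30 min.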

Row | Structure (SMILES) | Potency | activation
46 | CC(C)CC(C)(c1ccc(O)cc1)c1ccc(O)cc1 | 6.87 µM (active) and 2.17 µM (active) | –
47 | CC(=O)Nc1ccc2c(c1)Cc1ccccc1-2 | 31.1 µM (active) | –
48 | Cc1c(Cl)c(=O)oc2cc(OP(=O)(OCCCl)OCCCl)ccc12 | – | -0.007% [at 42.5 µM]
49 | CC(C)[C@H](C(=O)OC(C#N)c1cccc(Oc2ccccc2)c1)c1ccc(OC(F)F)cc1 (some centres not stated) | – | 12.6%
50 | CCOC(=O)OC1=C(c2cc(C)ccc2C)C(=O)NC12CCC(OC)CC2 (configuration not stated) | – | -1.81%
51 | C[C@H]1CC[C@@H]2[C@@H](C)[C@H]3[C@H](C[C@H]4[C@@H]5CC=C6CC(O[C@@H]7O[C@H](CO)[C@H](O)[C@H](O[C@@H]8O[C@H](CO)[C@@H](O)[C@H](O)[C@H]8O)[C@H]7O[C@H]7O[C@@H](C)[C@H](O)[C@@H](O)[C@H]7O)CC[C@]6(C)[C@H]5CC[C@]34C)N2C1 (some centres not stated) | – | -24.2%
52 | Clc1ccc(CCC(Cn2ccnc2)Sc2c(Cl)cccc2Cl)cc1 (configuration not stated) | 29.8 µM (active) | –
53 | COc1ccc(OC)c(CC(C)N)c1 (configuration not stated) | – | -1.17%
54 | CCN | – | -0.636%
55 | N#CCCSCCC#N | – | 2.47%
56 | O=C(O)COc1nc(Cl)c(Cl)cc1Cl | – | -4.75%
57 | O=C1NCN(c2ccccc2)C12CCN(CC1COc3ccccc3O1)CC2 (configuration not stated) | – | -3.69% [at 42.5 µM]
58 | c1ccc2cc3c(cc2c1)-c1cccc2cccc-3c12 | 0.955 µM (active) | –
59 | CCCN(CC)CC1COC2(CCC(C(C)(C)C)CC2)O1 (configuration not stated) | – | -4.94%
60 | CC(C)(C)OO | – | 2.48%
61 | NNC(=O)c1ccccc1 | 62.8 µM (active) | –
62 | c1ccc2c(c1)[nH]c1cnccc12 | – | 0.492%
63 | Cc1ccc(OP(=O)(Oc2ccccc2)Oc2ccccc2)cc1 | 17.5 µM (active) | –
64 | FC(F)(F)c1cccc(C2=CCN(CCc3ccc4ccccc4c3)CC2)c1 | – | -1.34% [at 42.5 µM]
65 | BrC(Br)Br | – | 6.03%
66 | Cc1cc(C(F)(C(F)(F)F)C(F)(F)F)ccc1NC(=O)c1cccc(I)c1C(=O)NC(C)(C)CS(C)(=O)=O | – | -4.7% [at 42.5 µM]
67 | O=[N+]([O-])c1c2ccccc2cc2ccccc12 | 21.4 µM (active) | –
68 | CCCN(CCC)CCc1c[nH]c2ccccc12 | – | -0.0468%
69 | CC(C)OS(C)(=O)=O | – | -1.06%
70 | N#CNC#N | – | 1.6%
71 | C[C@@H]1O[C@@H](O[C@H]2C[C@@H](O)[C@]3(CO)[C@H]4[C@H](O)C[C@]5(C)[C@@H](C6=CC(=O)OC6)CC[C@]5(O)[C@@H]4CC[C@]3(O)C2)[C@H](O)[C@H](O)[C@H]1O | inactive | –
72 | CCOCn1c(-c2ccc(Cl)cc2)c(C#N)c(Br)c1C(F)(F)F | – | -16.8%
